# Experimental data from the supplement of paper PMC8728848.
# Only a selection was taken, and the strongest signals are over-represented in it overall.
# B1: AFL6 (Aspergillus fumigatus), Q4WKJ1 (protein)
# chain: MSFHLTAEDIRIEDGHRLVARLRNADGDLQDASIDLNTCLGNDNGHFQWDGVDFSHSAQDVHFAIEGGGQVPVLRAQLANQDGEFQDADVNLSERIENINGEFVFH
# Legend:
# Test in all cases: glycan array binding signal (z-score within array); higher = stronger binding
# Conditions in all cases: glycan notation: IUPAC condensed, linker removed
# [1] = target: Fuc(a1-2)Gal(b1-3)GalNAc(a1-3)[Fuc(a1-2)]Gal(b1-4)Glc
# Summary of the method: (§1)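 Glycan array data were curated from 3228 arrays in the Consortium for Functional Glycomics database and kept only where the protein sequence was available. Glycan names were converted to IUPAC-condensed notation, and columns mapping to the same glycan were averaged. The binding signal is a within-array Z-score, averaged across arrays of the same protein sequence at different concentrations or buffers and across linkers. Negative Z-scores can be read as non-binding.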
# [2] = target: Fuc(a1-2)Gal(b1-3)GlcNAc(b1-2)Man(a1-3)[Fuc(a1-2)Gal(b1-3)GlcNAc(b1-2)Man(a1-6)]Man(b1-4)GlcNAc(b1-4)GlcNAc
# Summary of the method: as §1
# [3] = target: Fuc(a1-2)Gal(b1-4)Glc6S
# Summary of the method: as §1
# [4] = target: Fuc(a1-2)Gal(b1-4)GlcNAc6S
# Summary of the method: as §1
# [5] = target: Fuc(a1-2)[Gal(a1-3)]Gal(b1-3)GlcNAc
# Summary of the method: as §1
# [6] = target: Fuc(a1-2)[Gal(a1-3)]Gal(b1-3)GlcNAc(b1-6)GalNAc
# Summary of the method: as §1
# [7] = target: Fuc(a1-2)[Gal(a1-3)]Gal(b1-4)GlcNAc(b1-2)Man(a1-3)[Fuc(a1-2)[Gal(a1-3)]Gal(b1-4)GlcNAc(b1-2)Man(a1-6)]Man(b1-4)GlcNAc(b1-4)GlcNAc
# Summary of the method: as §1
# [8] = target: Fuc(a1-2)[GalNAc(a1-3)]Gal
# Summary of the method: as §1
# [9] = target: Fuc(a1-2)[GalNAc(a1-3)]Gal(b1-4)GlcNAc(b1-3)GalNAc
# Summary of the method: as §1
# [10] = target: Gal(a1-3)Gal(b1-3)GlcNAc(b1-2)Man(a1-3)[Gal(a1-3)Gal(b1-3)GlcNAc(b1-2)Man(a1-6)]Man(b1-4)GlcNAc(b1-4)GlcNAc
# Summary of the method: as §1
# [11] = target: Gal(a1-4)Gal(b1-4)GlcNAc(b1-3)Gal(b1-4)Glc
# Summary of the method: as §1
# [12] = target: Gal(b1-3)GalNAc(b1-3)Gal
# Summary of the method: as §1
# [13] = target: Gal(b1-3)GlcNAc(b1-3)Gal(b1-4)GlcNAc
# Summary of the method: as §1
# [14] = target: Gal(b1-3)GlcNAc(b1-3)Gal(b1-4)GlcNAc(b1-2)[Gal(b1-3)GlcNAc(b1-3)Gal(b1-4)GlcNAc(b1-6)]Man(a1-6)[Gal(b1-3)GlcNAc(b1-3)Gal(b1-4)GlcNAc(b1-2)Man(a1-3)]Man(b1-4)GlcNAc(b1-4)[Fuc(a1-6)]GlcNAc
# Summary of the method: as §1
# [15] = target: Gal(b1-3)[Fuc(a1-4)]GlcNAc(b1-3)Gal(b1-3)[Fuc(a1-4)]GlcNAc
# Summary of the method: as §1
# [16] = target: Gal(b1-4)GlcNAc(b1-2)[Gal(b1-4)GlcNAc(b1-6)]Man(a1-6)[GlcNAc(b1-4)][Gal(b1-4)GlcNAc(b1-2)[Gal(b1-4)GlcNAc(b1-4)]Man(a1-3)]Man(b1-4)GlcNAc(b1-4)[Fuc(a1-6)]GlcNAc
# Summary of the method: as §1
# [17] = target: Gal(b1-4)GlcNAc(b1-3)Gal(b1-4)GlcNAc(b1-3)Gal(b1-4)GlcNAc(b1-2)Man(a1-3)[Gal(b1-4)GlcNAc(b1-3)Gal(b1-4)GlcNAc(b1-3)Gal(b1-4)GlcNAc(b1-2)Man(a1-6)]Man(b1-4)GlcNAc(b1-4)GlcNAc
# Summary of the method: as §1
# [18] = target: Gal(b1-4)GlcNAc(b1-3)Gal(b1-4)GlcNAc(b1-3)Gal(b1-4)GlcNAc(b1-3)Gal(b1-4)GlcNAc(b1-2)Man(a1-3)[Gal(b1-4)GlcNAc(b1-3)Gal(b1-4)GlcNAc(b1-3)Gal(b1-4)GlcNAc(b1-3)Gal(b1-4)GlcNAc(b1-2)Man(a1-6)]Man(b1-4)GlcNAc(b1-4)[Fuc(a1-6)]GlcNAc
# Summary of the method: as §1
# [19] = target: Gal(b1-4)GlcNAc(b1-3)Gal(b1-4)GlcNAc(b1-3)[Gal(b1-4)GlcNAc(b1-3)Gal(b1-4)GlcNAc(b1-6)]GalNAc
# Summary of the method: as §1
# [20] = target: Gal(b1-4)GlcNAc(b1-3)[Fuc(a1-3)GlcNAc(b1-6)]Gal(b1-4)Glc
# Summary of the method: as §1
# [21] = target: Gal3S(b1-3)[Fuc(a1-4)]GlcNAc
# Summary of the method: as §1
# [22] = target: Gal6P(b1-4)GlcNAc
# Summary of the method: as §1
# [23] = target: GalNAc(b1-3)Gal(a1-4)Gal(b1-4)GlcNAc(b1-3)Gal(b1-4)Glc
# Summary of the method: as §1
# [24] = target: GalNAc(b1-3)GalNAc
# Summary of the method: as §1
# [25] = target: GlcNAc(a1-4)Gal(b1-4)GlcNAc
# Summary of the method: as §1
# [26] = target: GlcNAc(a1-4)Gal(b1-4)GlcNAc(b1-3)Gal(b1-4)Glc
# Summary of the method: as §1
# [27] = target: GlcNAc(a1-4)Gal(b1-4)GlcNAc(b1-3)Gal(b1-4)GlcNAc
# Summary of the method: as §1
# [28] = target: GlcNAc(a1-4)Gal(b1-4)GlcNAc(b1-3)Gal(b1-4)GlcNAc(b1-3)Gal(b1-4)GlcNAc
# Summary of the method: as §1
# [29] = target: GlcNAc(b1-2)[GlcNAc(b1-6)]Man(a1-6)[GlcNAc(b1-4)][GlcNAc(b1-2)Man(a1-3)]Man(b1-4)GlcNAc(b1-4)GlcNAc
# Summary of the method: as §1
# [30] = target: GlcNAc(b1-3)Gal(b1-4)GlcNAc(b1-3)Gal(b1-4)GlcNAc(b1-2)Man(a1-3)[GlcNAc(b1-3)Gal(b1-4)GlcNAc(b1-3)Gal(b1-4)GlcNAc(b1-2)Man(a1-6)]Man(b1-4)GlcNAc(b1-4)[Fuc(a1-6)]GlcNAc
# Summary of the method: as §1
# [31] = target: GlcNAc(b1-3)Gal(b1-4)GlcNAc(b1-3)Gal(b1-4)GlcNAc(b1-3)GalNAc
# Summary of the method: as §1
# [32] = target: GlcNAc(b1-4)[GlcNAc(b1-6)]GalNAc
# Summary of the method: as §1
# [33] = target: GlcNAc(b1-6)GalNAc
# Summary of the method: as §1
# [34] = target: Man(a1-2)Man(a1-6)[Man(a1-3)]Man(a1-6)[Man(a1-2)Man(a1-2)Man(a1-3)]Man
# Summary of the method: as §1
# [35] = target: Man(b1-4)GlcNAc
# Summary of the method: as §1
# [36] = target: Neu5Ac(a2-3)Gal(b1-3)GlcNAc(b1-2)Man(a1-3)[GlcNAc(b1-4)][Neu5Ac(a2-3)Gal(b1-3)GlcNAc(b1-2)Man(a1-6)]Man(b1-4)GlcNAc(b1-4)GlcNAc
# Summary of the method: as §1
# [37] = target: Neu5Ac(a2-3)Gal(b1-4)GlcNAc(b1-2)Man(a1-3)[Neu5Ac(a2-3)Gal(b1-4)GlcNAc(b1-2)Man(a1-6)]Man(b1-4)GlcNAc(b1-4)GlcNAc
# Summary of the method: as §1
# [38] = target: Neu5Ac(a2-3)Gal(b1-4)GlcNAc(b1-3)Gal(b1-4)GlcNAc(b1-3)Gal(b1-4)GlcNAc(b1-2)Man(a1-3)[Neu5Ac(a2-3)Gal(b1-4)GlcNAc(b1-3)Gal(b1-4)GlcNAc(b1-3)Gal(b1-4)GlcNAc(b1-2)Man(a1-6)]GalNAc
# Summary of the method: as §1
# [39] = target: Neu5Ac(a2-3)Gal(b1-4)GlcNAc(b1-6)GalNAc
# Summary of the method: as §1
# [40] = target: Neu5Ac(a2-3)[GalNAc(b1-4)]Gal(b1-4)Glc
# Summary of the method: as §1
# [41] = target: Neu5Ac(a2-6)Gal(b1-4)GlcNAc(b1-2)Man(a1-3)Man(b1-4)GlcNAc(b1-4)GlcNAc
# Summary of the method: as §1
# [42] = target: Neu5Ac(a2-6)Gal(b1-4)GlcNAc(b1-2)Man(a1-3)[Neu5Ac(a2-3)Gal(b1-4)GlcNAc(b1-2)Man(a1-6)]Man(b1-4)GlcNAc(b1-4)GlcNAc
# Summary of the method: as §1
# [43] = target: Neu5Ac(a2-6)Gal(b1-4)GlcNAc(b1-3)Gal(b1-4)GlcNAc(b1-3)Gal(b1-4)GlcNAc(b1-2)Man(a1-3)[Neu5Ac(a2-6)Gal(b1-4)GlcNAc(b1-3)Gal(b1-4)GlcNAc(b1-3)Gal(b1-4)GlcNAc(b1-2)Man(a1-6)]GalNAc
# Summary of the method: as §1
# [44] = target: Neu5Ac(a2-6)Gal(b1-4)GlcNAc(b1-6)[Gal(b1-3)GlcNAc(b1-3)]Gal(b1-4)Glc
# Summary of the method: as §1
# [45] = target: Neu5Ac(a2-6)GlcNAc(b1-4)GlcNAc
# Summary of the method: as §1
# [46] = target: Neu5Ac(a2-8)Neu5Ac(a2-3)Gal(b1-3)GalNAc(b1-4)[Neu5Ac(a2-3)]Gal(b1-4)Glc
# Summary of the method: as §1
# [47] = target: Neu5Ac(a2-8)Neu5Ac(a2-3)[Gal(b1-3)GalNAc(b1-4)]Gal(b1-4)Glc
# Summary of the method: as §1
binder,measurement,setting,value
B1,glycan array binding signal (z-score),[1],-0.421
same,glycan array binding signal (z-score),[2],2.45
same,glycan array binding signal (z-score),[3],-0.234
same,glycan array binding signal (z-score),[4],-0.334
same,glycan array binding signal (z-score),[5],-0.417
same,glycan array binding signal (z-score),[6],-0.178
same,glycan array binding signal (z-score),[7],0.717
same,glycan array binding signal (z-score),[8],0.228
same,glycan array binding signal (z-score),[9],-0.656
same,glycan array binding signal (z-score),[10],0.406
same,glycan array binding signal (z-score),[11],0.039
same,glycan array binding signal (z-score),[12],-0.263
same,glycan array binding signal (z-score),[13],-0.706
same,glycan array binding signal (z-score),[14],1.91
same,glycan array binding signal (z-score),[15],-0.509
same,glycan array binding signal (z-score),[16],-0.245
same,glycan array binding signal (z-score),[17],2.41
same,glycan array binding signal (z-score),[18],2.99
same,glycan array binding signal (z-score),[19],4.09
same,glycan array binding signal (z-score),[20],-0.272
same,glycan array binding signal (z-score),[21],-0.44
same,glycan array binding signal (z-score),[22],-0.655
same,glycan array binding signal (z-score),[23],-0.055
same,glycan array binding signal (z-score),[24],-0.414
same,glycan array binding signal (z-score),[25],2.64
same,glycan array binding signal (z-score),[26],2.89
same,glycan array binding signal (z-score),[27],3.58
same,glycan array binding signal (z-score),[28],3.77
same,glycan array binding signal (z-score),[29],-0.56
same,glycan array binding signal (z-score),[30],2.48
same,glycan array binding signal (z-score),[31],-0.176
same,glycan array binding signal (z-score),[32],-0.154
same,glycan array binding signal (z-score),[33],-0.476
same,glycan array binding signal (z-score),[34],-0.466
same,glycan array binding signal (z-score),[35],-0.133
same,glycan array binding signal (z-score),[36],-0.296
same,glycan array binding signal (z-score),[37],0.029
same,glycan array binding signal (z-score),[38],4.83
same,glycan array binding signal (z-score),[39],0.04
same,glycan array binding signal (z-score),[40],0.054
same,glycan array binding signal (z-score),[41],0.065
same,glycan array binding signal (z-score),[42],-0.35
same,glycan array binding signal (z-score),[43],3.09
same,glycan array binding signal (z-score),[44],0.854
same,glycan array binding signal (z-score),[45],-0.135
same,glycan array binding signal (z-score),[46],-0.5
same,glycan array binding signal (z-score),[47],-0.306
